Hits are enriched below; roughly 5.7% of the tested compounds scored in any of these assays.
KB-3-1 tox: KB-3-1 parental cell cytotoxicity | KB-3-1 viability, CellTiter-Glo ATP luminescence, 72 h | Potency, µM (titrated, usually from 46.1 µM), hits mostly cytotoxic | 1.4% of 400,000 active | AID 1347075; also: nearly all actives have a fitted effect of over 60% in size
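Cytotoxicity measured as CellTiter-Glo luminescence after 72 h at 37 C. Compound titrations were pinned onto drug-naive KB-3-1 parental adenocarcinoma cells grown in DMEM with 10% FBS, and normalized data fitted to concentration-response curves.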
HT1080-NT tox: kills 2HG-producing HT-1080-NT fibrosarcoma cells | HT-1080-NT fibrosarcoma viability, CellTiter-Glo ATP luminescence, 48 h | Potency, µM (series often up to 46.1 µM), for inactives: at the top dose activity, negative = less viability, hits mostly cytotoxic | 1.6% of 360,000 active | AID 686970;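 also: NT is the 2HG producing partner of a matched IDH1 knockdown line; 0% = DMSO-treated cells and -100% = media-only wells without cells; nearly all actives have a fitted effect of over 55% in size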
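HT-1080-NT fibrosarcoma cells (2HG-overproducing), 750 cells/well in RPMI with 5% FBS, dosed after 2 h and incubated 48 h at 37C. CellTiter-Glo luminescence normalized to DMSO and no-cell wells; concentration-response curves fitted and classed.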
KB-V1 MDR tox: kills drug-selected multidrug resistant KB-V1 cells. KB-V1 MDR cells viability, CellTiter-Glo, 72 h. Potency, µM (doses to about 46.1 µM), most hits filed as cytotoxic. AID 1347076. 3.4% of 400,000 active; also: nearly all actives have a fitted effect of over 60% in size
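Cytotoxicity toward P-gp-expressing KB-V1 cells was determined as loss of CellTiter-Glo luminescence after 72 h at 37 degrees C. Compounds were tested in quantitative HTS format across a concentration range, with curves fitted to normalized data.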
HT1080 IDH1KD tx: kills HT-1080 cells with IDH1 knockdown; HT-1080 IDH1 knockdown viability, ATP luminescence, 48 h; Potency, µM (titrated, usually from 46.1 µM), for inactives: at the top dose activity, negative = toxicity, actives largely listed as cytotoxic; 2% of 360,000 active; AID 686971;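 also: 0% = DMSO wells and -100% = cell-free medium wells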
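CellTiter-Glo luminescence after 48 h compound exposure at 37 degrees C of IDH1-knockdown HT-1080 cells in 5% FBS RPMI. %Activity scaled between DMSO wells and cell-free media wells, with curves fitted and assigned curve classes.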
* marks the source's active call; other numbers are inactive results. Calls follow the shape of the dose curve; as a rule, active = well fitted curve in the direction sought with a large enough effect; inconclusive = small, poorly fitted or top-dose-only effect, or another doubt; inactive = no such curve, though single readings can be large; an effect the other way counts as inactive or inconclusive. Unless noted, % is scaled to controls: 0 for no effect and ±100 for the full control effect; potency is read from the fitted curve at half-maximal effect.

What do the screens show for `CSc1cc(-c2ccccc2)n(Cc2c(Cl)cccc2Cl)c(=O)c1C#N`?
KB-3-1 tox: 3.3µM*; HT1080-NT tox: 15%; KB-V1 MDR tox: inconclusive; HT1080 IDH1KD tx: 8%

What do the screens show for `COc1ccccc1-n1cc(-c2ccc(Br)cc2)[nH]c1=S`?
KB-3-1 tox: inactive; HT1080-NT tox: -1%; KB-V1 MDR tox: inactive; HT1080 IDH1KD tx: -28%

How did CCS(=O)(=O)c1ncc(N(Cc2ccco2)Cc2ccccc2F)c(C(=O)Nc2cccc(Cl)c2)n1 do in these assays?
KB-3-1 tox: inactive; KB-V1 MDR tox: inactive

How did Cc1ccccc1Nc1nc(N)nc(CSc2nc3ccccc3c(=O)n2C)n1 do in these assays?
KB-3-1 tox: inactive; HT1080-NT tox: -17%; KB-V1 MDR tox: 16µM*; HT1080 IDH1KD tx: -29%

Results for COC(=O)c1c(C)oc2ccc(N(C(=O)c3ccncc3)S(=O)(=O)c3cc(C)ccc3C)cc12 ?
KB-3-1 tox: 13µM*; KB-V1 MDR tox: 6.5µM*

How did O=C(O)c1cc(=O)c2c3nc4ccccc4oc-3cc(=O)c2[nH]1 do in these assays?
KB-3-1 tox: inactive; KB-V1 MDR tox: inactive

What do the screens show for `COc1cc(C(=O)Nc2ccccc2N2CCOCC2)ccc1OCc1c(C)noc1C`?
KB-3-1 tox: inactive; HT1080-NT tox: 9%; KB-V1 MDR tox: 4.6µM*; HT1080 IDH1KD tx: 9%

How did COc1ccc(-c2nc(SCC(=O)NCc3nc4ccccc4n3C)n3[nH]c(=O)cc3n2)cc1 do in these assays?
KB-3-1 tox: inactive; KB-V1 MDR tox: inconclusive

Results for O=C(CCCSc1nc2ccccc2[nH]1)N1CCN(c2ccccc2)CC1 ?
KB-3-1 tox: inactive; HT1080-NT tox: 3%; KB-V1 MDR tox: inactive; HT1080 IDH1KD tx: 1%

How did CC(C)(C)N(NC(=O)Nc1ccc(Cl)c(Cl)c1)C(=O)c1ccccc1 do in these assays?
KB-3-1 tox: inconclusive; HT1080-NT tox: 21µM*; KB-V1 MDR tox: 23µM*; HT1080 IDH1KD tx: 18µM*

What do the screens show for `Cc1ccc(C)c(N2CCN(C(=O)C3CCN(c4nc(C)cc(C)n4)CC3)CC2)c1`?
KB-3-1 tox: inconclusive; HT1080-NT tox: inconclusive; KB-V1 MDR tox: 3.7µM*; HT1080 IDH1KD tx: inconclusive

How did CN1C(=O)C(Cl)(Cl)C(=O)c2ccccc21 do in these assays?
KB-3-1 tox: inactive; HT1080-NT tox: 18µM*; KB-V1 MDR tox: inactive; HT1080 IDH1KD tx: inconclusive

Results for Cc1cccc(NC(=O)c2cccc(S(=O)(=O)N(C)c3ccccc3)c2)n1 ?
KB-3-1 tox: inactive; HT1080-NT tox: -13%; KB-V1 MDR tox: 7.3µM*; HT1080 IDH1KD tx: -2%

How did CC1Cc2nc(SCC(=O)N3CCc4ccccc43)n(C)c(=O)c2S1 (stereo unspecified) do in these assays?
KB-3-1 tox: inactive; HT1080-NT tox: -1%; KB-V1 MDR tox: 2.6µM*; HT1080 IDH1KD tx: 0%

Results for COc1ccc(CCNC(=O)c2cnn3c2NC(=C2CC2)C=C3C(F)F)cc1OC ?
KB-3-1 tox: inconclusive; KB-V1 MDR tox: inactive

How did COc1ccccc1NC(=O)CSC1=Nc2ccccc2N=C(c2ccc(F)cc2)C1 do in these assays?
KB-3-1 tox: inactive; KB-V1 MDR tox: inconclusive

How did Cn1c(=O)c2[nH]c(CCC3CCCC3)nc2n(C)c1=O do in these assays?
KB-3-1 tox: inactive; HT1080-NT tox: 1%; KB-V1 MDR tox: 23µM*; HT1080 IDH1KD tx: 1%

How did COc1cc(CN(C(=O)c2ccccc2[N+](=O)[O-])c2ccccn2)cc(OC)c1OC do in these assays?
KB-3-1 tox: inactive; KB-V1 MDR tox: inactive

What do the screens show for `COc1ccc(OCCSc2nnc(CCNC(=O)c3ccc(OC)cc3)n2C)cc1`?
KB-3-1 tox: inactive; HT1080-NT tox: 4%; KB-V1 MDR tox: 18µM*; HT1080 IDH1KD tx: -18%

What do the screens show for `CCOc1ccc(NC(=O)CSc2ncc3c(n2)-c2ccc(Cl)cc2N(Cc2ccccc2)S3(=O)=O)cc1`?
KB-3-1 tox: inactive; KB-V1 MDR tox: inactive

How did CC(=O)Nc1sc(N)nc1-c1ccccc1 do in these assays?
KB-3-1 tox: inactive; HT1080-NT tox: 2%; KB-V1 MDR tox: inactive; HT1080 IDH1KD tx: 8%

Results for NC(c1csc(Nc2nncc3ccccc23)n1)C1CCCCC1 (stereo unspecified) ?
KB-3-1 tox: inconclusive; HT1080-NT tox: 21µM*; KB-V1 MDR tox: inconclusive; HT1080 IDH1KD tx: 23µM*

Results for Cc1ccc(C(=O)Nc2nc(C(N)Cc3ccc(C(F)(F)F)cc3)cs2)cc1 (stereo unspecified) ?
KB-3-1 tox: inactive; HT1080-NT tox: inconclusive; KB-V1 MDR tox: inactive; HT1080 IDH1KD tx: 16µM*

Results for CCOCCc1nn2c(=O)cc(COC(=O)c3cccc(C)c3)nc2s1 ?
KB-3-1 tox: inactive; KB-V1 MDR tox: inactive

What do the screens show for `COc1cccc(-c2csc(N3CCN(C(=S)Nc4ccc(Cl)cc4)CC3)n2)c1`?
KB-3-1 tox: inactive; HT1080-NT tox: -21%; KB-V1 MDR tox: 23µM*; HT1080 IDH1KD tx: 0%

What do the screens show for `Cn1c(C(=O)N2CCCC(C(=O)NCCCc3ccccc3)C2)cc2sccc21` (stereo unspecified)?
KB-3-1 tox: inactive; HT1080-NT tox: -22%; KB-V1 MDR tox: 21µM*; HT1080 IDH1KD tx: -17%

Results for O=C(NCc1ccccc1)c1c2c(nc3ccccc13)C(=O)N(C1CCCCC1)C2 ?
KB-3-1 tox: inactive; KB-V1 MDR tox: inactive

How did Cc1ccc(CSCC(=O)Nc2cc(S(=O)(=O)N3CCOCC3)ccc2OCC(F)(F)F)cc1 do in these assays?
KB-3-1 tox: inconclusive; HT1080-NT tox: -6%; KB-V1 MDR tox: 15µM*; HT1080 IDH1KD tx: -6%

What do the screens show for `CCSc1nnc2c(n1)OC(c1ccc(C)cc1)N(C(C)=O)c1ccccc1-2` (stereo unspecified)?
KB-3-1 tox: inactive; KB-V1 MDR tox: inconclusive

Results for O=c1cc(CCl)[nH]c2nc3ccccc3n12 ?
KB-3-1 tox: inactive; HT1080-NT tox: 18µM*; KB-V1 MDR tox: inactive; HT1080 IDH1KD tx: inconclusive

How did COCCCNC(=S)Nc1cc2oc3ccccc3c2cc1OC do in these assays?
KB-3-1 tox: inconclusive; HT1080-NT tox: 2.3µM*; KB-V1 MDR tox: inconclusive; HT1080 IDH1KD tx: 12µM*

How did NC(N)=NCCCS(=O)(=O)Nc1ccc(Nc2c3ccccc3nc3cc([N+](=O)[O-])ccc23)cc1 do in these assays?
KB-3-1 tox: 15µM*; HT1080-NT tox: 9%; KB-V1 MDR tox: inconclusive; HT1080 IDH1KD tx: 17%

What do the screens show for `COc1ccc(NC(=O)c2oc3ccccc3c2NC(=O)C2CCCCC2)c(OC)c1`?
KB-3-1 tox: inactive; KB-V1 MDR tox: inactive

How did Cc1ccccc1NC(=S)NC(NC(=O)COc1ccccc1)C(Cl)(Cl)Cl (stereo unspecified) do in these assays?
KB-3-1 tox: inconclusive; HT1080-NT tox: -11%; KB-V1 MDR tox: inconclusive; HT1080 IDH1KD tx: -10%
